The panel holds about 83,000 compounds, 20% with a hit somewhere; the sample as a whole holds those more often.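 Negative percent growth values reflect cell death: -40 means 40% of the cells present at the start died, and -100 means all died.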 A number with no mark means an inactive call. The source made the active and inactive calls. The calls were made as follows: active = growth percent below 10; inactive = the rest.

Among the test systems are HT29 colon; SNB-75 CNS; SNB-19 CNS; U251 CNS; SK-MEL-5 melanoma; UACC-62 melanoma; LOX IMVI melanoma; SK-MEL-28 melanoma; SK-MEL-2 melanoma; EKVX NSCLC; SN12C renal; UO-31 renal; TK-10 renal; ACHN renal; CAKI-1 renal; A498 renal; CCRF-CEM leukemia; MOLT-4 leukemia; PC-3 prostate; SR leukemia.
Holding throughout (assay): NCI-60 one-dose screen, 48 h (100 = growth as untreated, 0 = no growth, -100 = all killed)
What all share (conditions): 10 µM unless noted

On to `COc1ccc2[nH]cc(/C=C3/C(=O)Nc4ccc(F)cc43)c2c1`, for which the growth in the assay on HT29 colon was 79.1%; in the assay on SNB-75 CNS, 43.2%; with SNB-19 CNS it was 88.2%; in the assay on U251 CNS, 80.1%; in the assay on SK-MEL-5 melanoma, 93.1%; in the assay on UACC-62 melanoma it was 73.5%. Moreover, the growth in the assay with LOX IMVI melanoma was 74.9%; in the assay on SK-MEL-28 melanoma, 96.2%; in the assay with SK-MEL-2 melanoma, 91.7%; with EKVX NSCLC it was 77.2%; in the assay on SN12C renal, 78.2%; with UO-31 renal it was 73.1%. Besides, the growth in the assay on TK-10 renal was 104%; in the assay on ACHN renal, 68.4%; with CAKI-1 renal, 62.4%; in the assay with A498 renal, 76%; in the assay on CCRF-CEM leukemia, 63.2%; with MOLT-4 leukemia, 61.6%.
For `CC(=O)Oc1c(C)c(OC(C)=O)c2c(c1C(C)=O)OC1CC(=O)C(C(C)=O)=C(O)C21C` (centres undefined), the growth with HT29 colon was 100%; with SNB-75 CNS it was 94.7%; in the assay with SNB-19 CNS it was 95.4%; in the assay with U251 CNS it was 91.6%; with SK-MEL-5 melanoma, 95.4%; in the assay on UACC-62 melanoma, 95.9%. Further, the growth in the assay on LOX IMVI melanoma is 86.7%; in the assay with SK-MEL-28 melanoma, 119%; in the assay on SK-MEL-2 melanoma, 107%; with EKVX NSCLC, 96.9%; in the assay with SN12C renal, 95.5%; in the assay with UO-31 renal, 89%. Moreover, the growth in the assay on TK-10 renal is 109%; in the assay on ACHN renal it was 97%; in the assay on CAKI-1 renal, 99.3%; in the assay on A498 renal, 136%; in the assay on CCRF-CEM leukemia, 102%; in the assay with MOLT-4 leukemia, 64%.
Take `Oc1ccccc1/C=N\Nc1ccccc1`: the growth with HT29 colon was 95.9%; in the assay on SNB-75 CNS, 71.9%; with SNB-19 CNS, 86%; with U251 CNS, 75.9%; in the assay on PC-3 prostate, 36.3%; in the assay with UACC-62 melanoma, -5.08% (active). Also, the growth in the assay on LOX IMVI melanoma was 53%; with SK-MEL-28 melanoma it was 102%; in the assay with SK-MEL-2 melanoma, 92.1%; in the assay on EKVX NSCLC, 72.8%; with SN12C renal, 44.9%; in the assay with UO-31 renal it was 15.5%. For the same compound, the growth was 110% in the assay on TK-10 renal; 27.2% in the assay with ACHN renal; 10.8% in the assay with CAKI-1 renal; 82.5% in the assay with A498 renal; 17.8% with CCRF-CEM leukemia; 35.3% with MOLT-4 leukemia.
Regarding `O=C(C=C=Nc1ccccc1)C(=O)N=C=Cc1ccccc1`, the growth in the assay on HT29 colon is 52.1%; with SNB-75 CNS, 75.8%; in the assay on SNB-19 CNS it was 92.3%; with U251 CNS, 83.7%; with SK-MEL-5 melanoma, 74.3%; with UACC-62 melanoma it was 67%. The growth was -47.5% (active) with LOX IMVI melanoma; 68.2% in the assay on SK-MEL-28 melanoma; 49.2% in the assay on SK-MEL-2 melanoma; 72.6% with EKVX NSCLC; 77.7% with SN12C renal; -51.3% (active) with UO-31 renal. Also, the growth is -20.3% (active) with TK-10 renal; -58.3% (active) in the assay with ACHN renal; 17.7% in the assay on CAKI-1 renal; 102% in the assay with A498 renal; -35.5% (active) with CCRF-CEM leukemia; -16.3% (active) in the assay with MOLT-4 leukemia. The growth with SR leukemia was 3.67% (active).
As to `COc1cc2c(cc1OCCCCCn1c(-c3ccc(OCc4ccccc4)cc3)nc3cc(N4CCOCC4)ccc31)N=C[C@@H]1CCCN1C2=O`, the growth in the assay on HT29 colon was -13.7% (active); with SNB-75 CNS, 12.1%; in the assay with SNB-19 CNS, 34.7%; with U251 CNS, -24.4% (active); with SK-MEL-5 melanoma it was -66.7% (active); with UACC-62 melanoma, -76.5% (active). In addition, the growth in the assay with LOX IMVI melanoma was -29.7% (active); with SK-MEL-28 melanoma it was -19% (active); in the assay with SK-MEL-2 melanoma, -40% (active); in the assay on EKVX NSCLC, 52.5%; in the assay on SN12C renal, 23.2%; in the assay on UO-31 renal, 0.0572% (active). In addition, the growth with TK-10 renal was -13.3% (active); with ACHN renal, -54.5% (active); in the assay on CAKI-1 renal, 18.5%; in the assay with A498 renal, -74.7% (active); in the assay on CCRF-CEM leukemia, 8.03% (active); with MOLT-4 leukemia, 23.7%. In the assay with SR leukemia, the growth is 137%.
With `C/C(=N\N1CC(=O)NC1=O)c1ccc([N+](=O)[O-])o1`, the growth with HT29 colon is 102%; with SNB-75 CNS it was 96.4%; in the assay with SNB-19 CNS, 99.3%; with U251 CNS, 102%; with SK-MEL-5 melanoma, 93.4%; with UACC-62 melanoma, 83.2%. Besides, the growth was 67.5% with LOX IMVI melanoma; 117% with SK-MEL-28 melanoma; 106% in the assay on SK-MEL-2 melanoma; 90.8% in the assay on EKVX NSCLC; 102% in the assay with SN12C renal; 85.1% in the assay on UO-31 renal. Also, the growth in the assay on TK-10 renal was 105%; with ACHN renal, 105%; with CAKI-1 renal it was 109%; in the assay with A498 renal, 76.7%; in the assay with CCRF-CEM leukemia it was 106%; in the assay on MOLT-4 leukemia, 99.5%. The growth in the assay on SR leukemia was 95.9%.
`CN(CC(=O)Nc1nc2ccccc2[nH]1)S(=O)(=O)c1ccc(Cl)cc1`: the growth was 64.7% in the assay on HT29 colon; 101% in the assay on SNB-75 CNS; 92.4% with SNB-19 CNS; 78.9% with U251 CNS; 84.1% in the assay with SK-MEL-5 melanoma; 66.9% with UACC-62 melanoma. Also, the growth is 64.7% with LOX IMVI melanoma; 121% in the assay with SK-MEL-28 melanoma; 53.7% in the assay with SK-MEL-2 melanoma; 95.4% with EKVX NSCLC; 93.9% in the assay on SN12C renal; 28.8% in the assay with UO-31 renal. Besides, the growth with TK-10 renal is 118%; with ACHN renal, 83.5%; with CAKI-1 renal, 89.8%; in the assay with A498 renal, 91.7%; in the assay on CCRF-CEM leukemia, 44.6%; in the assay with MOLT-4 leukemia, 58.5%. Also, the growth in the assay with SR leukemia was 89.9%.
`COc1ccc2[nH]c(-c3ccccc3)cc2c1`: the growth in the assay with HT29 colon is 102%; in the assay with SNB-75 CNS it was 88%; in the assay on SNB-19 CNS, 93.4%; in the assay on U251 CNS, 107%; in the assay on SK-MEL-5 melanoma it was 97%; in the assay with UACC-62 melanoma it was 84.7%. For the same compound, the growth with LOX IMVI melanoma was 105%; in the assay on SK-MEL-28 melanoma, 110%; in the assay with SK-MEL-2 melanoma, 101%; in the assay on EKVX NSCLC it was 94.5%; in the assay with SN12C renal, 97.1%; in the assay with UO-31 renal, 75.1%. For the same compound, the growth was 156% with TK-10 renal; 101% in the assay with ACHN renal; 99.1% in the assay with CAKI-1 renal; 89% in the assay with A498 renal; 88.5% in the assay on CCRF-CEM leukemia; 53.7% in the assay with MOLT-4 leukemia. Besides, the growth in the assay with SR leukemia was -14.8% (active).

Values taken from PubChem BioAssay (NCI).
